Tested on: XIP peptide (Xip251-270)
Assay: small-molecule binders of XIP peptide, primary screen, biochemical, small-molecule microarray, fluorescence 635/667 nm, 0.5 µg/mL protein (AID 1183)
Details: small-molecule microarray binding, fluorescence 635 nm; higher = more signal

Compound | composite z-score
O=C1C[C@@](C(=O)NCC(F)(F)F)(c2ccc([N+](=O)[O-])cc2)[C@@H](c2ccc(CO)cc2)N1C1CCCCC1 | 0.871
COC(=O)[C@@]1(Cc2ccc(OC)cc2)[C@H]2c3cc(C(=O)N(C)C)n(CCc4c[nH]c5ccc(O)cc45)c3C[C@H]2CN1C(=O)c1ccccc1 | 0.657
CC(C)c1ccc(NN2C(C(O)c3ccco3)C=CC3C(=O)N(c4ccccc4)C(=O)C32)cc1 (stereo not drawn) | 0.849
COC(=O)[C@@]1(Cc2ccc(OC)cc2)[C@H]2c3cc(C(=O)N(C)C)n(Cc4nc5ccccc5[nH]4)c3C[C@H]2CN1C(=O)c1ccccc1 | 0.599
CN1C(=O)[C@@]2(CCS(=O)(=O)c3ccccc3)N=C(c3ccc(OCCCO)cc3)O[C@H]2c2ccccc21 | 0.182
O=C1O[C@@H](c2ccccc2)[C@@H](c2ccccc2)N2[C@@H](c3ccc(O)cc3)[C@]3(C(=O)Nc4ccccc43)[C@@H](C(=O)Nc3nc4ccccc4s3)[C@H]12 | 0.638
CC(C)NC(=O)[C@@]1(C)c2ccccc2C(=O)N(C(C)C)[C@H]1c1ccc(CO)cc1 | 0.884
COC(=O)[C@@]1(Cc2ccccc2)[C@H]2c3cc(C(=O)N4CCCC4)[nH]c3C[C@H]2CN1C(=O)c1ccccc1 | 0.659

Tested on: not listed separately
Assay: Plasmodium falciparum growth inhibition, primary screen, strain 3D7, DAPI fluorescence, 100 nL (AID 1184);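 further: parasites grown inside human red blood cells in medium with human serum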
Details: P. falciparum 3D7 growth, 3 d, higher = more signal

Compound | z-score
O=C1O[C@@H](c2ccccc2)[C@@H](c2ccccc2)N2[C@@H](c3ccc(O)cc3)[C@]3(C(=O)Nc4ccc(C#CCCO)cc43)[C@@H](C(=O)Nc3nc4ccccc4s3)[C@H]12 | 0.204
C=CCOC(=O)[C@@H]1[C@H]2C(=O)O[C@H](c3ccccc3)[C@H](c3ccccc3)N2[C@H](c2ccc(OCCOC(=O)[C@H]3C[C@H]4C(=O)N[C@@H](CCCCN(C)C)C(=O)N4[C@H]3c3cccc(OCCO)c3)cc2)[C@@]12C(=O)Nc1ccc(I)cc12 | -1.65
Cc1c(NC(=O)/C(C#N)=C/C=C/c2ccc(N(C)C)cc2)c(=O)n(-c2ccccc2)n1C | -0.46
O=C1C2C=CC(C(O)c3cc(C(F)(F)F)cc(C(F)(F)F)c3)N(Nc3ccc([N+](=O)[O-])cc3)C2C(=O)N1c1ccccc1 (stereo not drawn) | -0.945
O=C1NC(=O)C2C1C=CC(C(O)c1cc(C(F)(F)F)cc(C(F)(F)F)c1)N2Nc1ccc(Cl)cc1Cl (stereo not drawn) | 0.0295
CO[C@H]1O[C@H](CO)[C@@H](OC(=O)Nc2ccccc2-c2ccccc2)[C@H](OC(=O)Nc2ccc3c(c2)OCO3)[C@@H]1OC(=O)Nc1ccc2c(c1)OCO2 | -2.17
Cc1ccc(F)cc1S(=O)(=O)N[C@@H]1CCN(Cc2ccc(Oc3ccccc3)cc2)C1 | -0.954
CCOC(=O)C1=CC[C@@H](c2ccccc2)N(S(=O)(=O)c2ccc(C)cc2)C1 | -0.557
Cc1ccc(S[C@]2(C(=O)NCC(F)(F)F)CC(=O)N(Cc3ccccc3)[C@@H]2c2ccc(CO)cc2)cc1 | -1.57
CC(C)CNC(=O)[C@@H]1c2ccccc2C(=O)N(Cc2cc(F)cc(C(F)(F)F)c2)[C@H]1c1ccc(CO)cc1 | 0.204
CCN(CC)c1ccc(N2CC=CC34O[C@@H]5/C=C\CCC(C)OC(=O)C5[C@H]3C(=O)N(CCO)[C@@H]4C2=O)cc1 (stereo partly drawn) | -1.23
COc1ccccc1CN1C(=O)c2ccccc2[C@@H](C(=O)NC(C)C)[C@@H]1c1ccc(CO)cc1 | -0.425
[N-]=[N+]=NCc1ccccc1[C@H]1OC(c2ccc(OCCCO)cc2)=N[C@@]1(CCS(=O)(=O)c1ccccc1)C(N)=O | -1.09
C=CCOC(=O)[C@@H]1[C@H]2C(=O)O[C@H](c3ccccc3)[C@H](c3ccccc3)N2[C@H](c2ccc(OCCOC(=O)[C@H]3C[C@H]4C(=O)N[C@@H](CCCC[N+](C)(C)C)C(=O)N4[C@H]3c3ccc(O)cc3)cc2)[C@@]12C(=O)Nc1ccc(I)cc12 | -1.16
C=C(CCCC)/C(=C/C[C@@H](OC(C)=O)c1ccc(CO)o1)c1cc(C(=O)OC)ccc1OC | -0.597
CC(C)C(O)C1C=CC2C(=O)N(C)C(=O)C2N1N(c1ccccc1)c1ccccc1 (stereo not drawn) | 0.0202
C=CCNC(=O)[C@@H]1[C@H]2C(=O)O[C@H](c3ccccc3)[C@H](c3ccccc3)N2[C@H](c2ccc(OCCO)cc2)[C@@]12C(=O)N(C(=O)OCCOC)c1ccc(C#CC3=CCCCC3)cc12 | -2.19
COCCOC(=O)N1C(=O)[C@@]2(c3cc(C#Cc4ccc(OC)cc4)ccc31)[C@H](C(=O)N1CCCCCCC1)[C@H]1C(=O)O[C@H](c3ccccc3)[C@H](c3ccccc3)N1[C@@H]2c1ccc(O)cc1 | -2.31

Compound | z-score
COC(=O)Cn1c(C(=O)N2CCCC2)cc2c1C[C@H]1CN(C(=O)c3ccccc3)[C@@](Cc3ccc(F)cc3)(C(=O)OC)[C@@H]21 | 0.554
NCCCCCNC(=O)[C@@H]1C[C@@H]2C(=O)N[C@@H](CCCCN)C(=O)N2[C@@H]1c1cccc(OCCO)c1 | -0.119
Cc1ccc(S[C@]2(C(=O)NC(C)C)CC(=O)N(Cc3ccccc3C(F)(F)F)[C@@H]2c2ccc(CO)cc2I)cc1 | -1.14
COCCOC(=O)N1C(=O)[C@@]2(c3cc(C#CC4(O)CCCCCC4)ccc31)[C@H](C(N)=O)[C@H]1C(=O)O[C@H](c3ccccc3)[C@H](c3ccccc3)N1[C@@H]2c1ccccc1OCCO | -2.19
C=CC[C@H](OC(=O)Nc1ccc(OC)cc1)c1ccc(O)c2ccccc12 | -1.36
COCC(=C=CC[C@H](O)c1cccc(OCCO)c1)C[C@H](O)c1ccccn1 | -0.737
C=CC[C@@]1(C(=O)N2CCCCC2)N=C(c2ccc(OCCCO)cc2)O[C@@H]1c1ccccc1 | -2.09
COCCCNC(=O)[C@@H]1c2ccccc2C(=O)N(Cc2ccccc2C(F)(F)F)[C@H]1c1ccc(CO)cc1 | 0.226
COc1ccc([Si](C)(C)[C@H]2[C@H](CCO)O[C@@]3(C(=O)N(Cc4cccc(N5CCCCC5=O)c4)c4ccccc43)[C@@H]2C)cc1 | -2.7
O=C1C[C@@](C(=O)NCC(F)(F)F)(c2ccc([N+](=O)[O-])cc2)[C@@H](c2ccc(CO)cc2)N1C1CCCCC1 | 0.0369
COC(=O)[C@@]1(Cc2ccc(OC)cc2)[C@H]2c3cc(C(=O)N(C)C)n(CCc4c[nH]c5ccc(O)cc45)c3C[C@H]2CN1C(=O)c1ccccc1 | -1.73
CC(C)c1ccc(NN2C(C(O)c3ccco3)C=CC3C(=O)N(c4ccccc4)C(=O)C32)cc1 (stereo not drawn) | -0.107
COC(=O)[C@@]1(Cc2ccc(OC)cc2)[C@H]2c3cc(C(=O)N(C)C)n(Cc4nc5ccccc5[nH]4)c3C[C@H]2CN1C(=O)c1ccccc1 | -1.17
CN1C(=O)[C@@]2(CCS(=O)(=O)c3ccccc3)N=C(c3ccc(OCCCO)cc3)O[C@H]2c2ccccc21 | -2.07
O=C1O[C@@H](c2ccccc2)[C@@H](c2ccccc2)N2[C@@H](c3ccc(O)cc3)[C@]3(C(=O)Nc4ccccc43)[C@@H](C(=O)Nc3nc4ccccc4s3)[C@H]12 | -0.247
CC(C)NC(=O)[C@@]1(C)c2ccccc2C(=O)N(C(C)C)[C@H]1c1ccc(CO)cc1 | -0.568
COC(=O)[C@@]1(Cc2ccccc2)[C@H]2c3cc(C(=O)N4CCCC4)[nH]c3C[C@H]2CN1C(=O)c1ccccc1 | -0.0756

From PubChem BioAssay
